In PubChem BioAssay (NCATS):
Records with an inconclusive call do not appear. Calls of active or inactive are those of the source. The call rests on the fitted dose curve; in most records, active means well fitted curve in the direction sought with a large enough effect; inconclusive means small, poorly fitted or top-dose-only effect, or another doubt; inactive means no such curve, though single readings can be large; an effect the other way counts as inactive or inconclusive.

Key:
[1] = qHTS for small molecule inhibitors of Yes1 kinase: Counter Assay (AID 686950);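 further: no kinase present so only ADP-Glo detection of a fixed ADP amount is tested; luminescence from ADP-Glo reporting ADP in a fixed ATP and ADP mixture; series mostly up to about 77 µM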
Method in brief: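 ADP-Glo luminescence read after a 60 min room-temperature incubation of compound with an ATP/ADP mix (0.08 mM/0.02 mM) and no kinase, following a 20 min compound preincubation. Signal scaled between ATP+ADP (max) and 0.1 mM ATP-only (min) wells; Tris pH 7.5, Mg2+, DTT.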

[2] = target: Arylsulfatase A (Homo sapiens) (UniProt P15289); experiment: qHTS screen for enhancers of Arylsulfatase A (ASA1): LOPAC Validation Assay (AID 720538)
Method in brief: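 SV40-transformed fibroblasts from an MLD patient (ASA-I179S) were treated with compound for 48 h at 37 C. They were then lysed with 0.5 mM pNCS substrate (final) for 14 h at room temperature and stopped with NaOH; signal read by fluorescence (Ex 525/Em 598 nm), with increase denoting enhanced activity.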

[3] = qHTS for compounds that reverse cellular toxicity of Amyloid beta (A-beta) peptide in yeast: LOPAC Validation Assay (AID 720559)
Method in brief: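 Yeast expressing toxic A-beta grown with pinned compounds at 30 C for 48 hr. Growth measured as absorbance at 600 nm; data normalized to DMSO and to an equimolar FeCl3/clioquinol mixture as positive control.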

[4] = qHTS for Activators of Parkin Expression: LOPAC Validation Assay (NLuc Reporter) (AID 720572)
Method in brief: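 Compound effects on Parkin promoter activity were measured as NanoLuc luminescence after 24 h at 37 C. The neuronal reporter line also carried FLuc, which was read first. LOPAC compounds were tested at 7 concentrations, with normalization to DMSO (0%) and positive control (100%).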

[5] = qHTS for Activators of Parkin Expression: LOPAC Validation Assay (FLuc Reporter) (AID 720573)
Method in brief: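 Neuronal cell line stably expressing FLuc/NLuc coincidence reporter under the Parkin promoter, 1,500 cells/well, dosed 24 h after seeding in 7-point series for 24 h at 37 C. FLuc luminescence read; normalized to DMSO and positive control (100%).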

[6] = target: Hexokinase-4 (Homo sapiens) + Glucokinase regulatory protein (Homo sapiens) (UniProt P35557+Q14397); experiment: qHTS assay for inhibitors of recombinant human GCK-GKRP interaction: Diaphorase-coupled assay (AID 743205)
Method in brief: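 Compounds pre-incubated 20 min with substrate, then 10 nM GST-GCK with 10 nM FLAG-GKRP added. GCK activity coupled via G6PDH and diaphorase to resorufin (5 mM glucose, 0.4 mM ATP, 0.15 mM NADP+, pH 7.6), read kinetically over 30 minutes at Ex 525/Em 590 nm.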

[7] = target: Tyrosine-protein kinase Yes (Homo sapiens) (UniProt P07947); experiment: qHTS for small molecule inhibitors of Yes1 kinase: Primary Screen (AID 686947); further: nearly all actives have a fitted effect of over 60% in size
Method in brief: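 ADP-Glo luminescence reports ADP formed by 4 nM Yes1 phosphorylating poly(E4Y) (0.3 mg/mL) with 0.1 mM ATP for 60 min at room temperature, following 20 min compound preincubation; normalised between DMSO wells with and without enzyme.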

Measured: Potency

Hexokinase-4 (Homo sapiens) + Glucokinase regulatory protein (Homo sapiens), sequence (P35557 whole entry, looked up): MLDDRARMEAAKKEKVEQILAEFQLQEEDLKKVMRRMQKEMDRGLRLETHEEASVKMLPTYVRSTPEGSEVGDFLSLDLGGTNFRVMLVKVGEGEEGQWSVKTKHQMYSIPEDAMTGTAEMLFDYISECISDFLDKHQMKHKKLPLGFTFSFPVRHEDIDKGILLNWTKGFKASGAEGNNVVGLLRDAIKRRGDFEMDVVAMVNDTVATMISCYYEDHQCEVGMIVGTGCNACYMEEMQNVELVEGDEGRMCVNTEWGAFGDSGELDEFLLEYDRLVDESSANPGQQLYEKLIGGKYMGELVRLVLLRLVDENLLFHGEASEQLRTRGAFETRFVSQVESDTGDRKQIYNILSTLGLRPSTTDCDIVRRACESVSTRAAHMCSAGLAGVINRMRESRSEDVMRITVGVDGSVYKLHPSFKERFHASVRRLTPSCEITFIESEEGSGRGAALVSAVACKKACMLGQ
Hexokinase-4 (Homo sapiens) + Glucokinase regulatory protein (Homo sapiens), sequence (Q14397 whole entry, looked up): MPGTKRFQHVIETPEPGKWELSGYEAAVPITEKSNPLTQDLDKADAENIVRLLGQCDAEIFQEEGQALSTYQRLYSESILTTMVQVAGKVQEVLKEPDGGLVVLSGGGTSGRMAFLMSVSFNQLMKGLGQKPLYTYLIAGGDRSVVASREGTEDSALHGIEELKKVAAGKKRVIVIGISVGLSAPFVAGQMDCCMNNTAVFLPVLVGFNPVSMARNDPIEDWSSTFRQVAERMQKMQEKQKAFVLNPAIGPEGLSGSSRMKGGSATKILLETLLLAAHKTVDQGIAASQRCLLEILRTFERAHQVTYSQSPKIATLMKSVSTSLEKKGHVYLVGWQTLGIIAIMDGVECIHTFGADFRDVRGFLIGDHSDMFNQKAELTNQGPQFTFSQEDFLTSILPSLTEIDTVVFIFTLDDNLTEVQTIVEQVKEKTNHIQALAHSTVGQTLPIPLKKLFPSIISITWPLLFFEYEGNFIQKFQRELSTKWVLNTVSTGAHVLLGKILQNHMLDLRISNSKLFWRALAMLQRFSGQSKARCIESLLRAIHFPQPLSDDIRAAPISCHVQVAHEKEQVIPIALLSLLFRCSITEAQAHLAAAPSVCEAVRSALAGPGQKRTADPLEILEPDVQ
Arylsulfatase A (Homo sapiens), sequence (P15289 whole entry, looked up): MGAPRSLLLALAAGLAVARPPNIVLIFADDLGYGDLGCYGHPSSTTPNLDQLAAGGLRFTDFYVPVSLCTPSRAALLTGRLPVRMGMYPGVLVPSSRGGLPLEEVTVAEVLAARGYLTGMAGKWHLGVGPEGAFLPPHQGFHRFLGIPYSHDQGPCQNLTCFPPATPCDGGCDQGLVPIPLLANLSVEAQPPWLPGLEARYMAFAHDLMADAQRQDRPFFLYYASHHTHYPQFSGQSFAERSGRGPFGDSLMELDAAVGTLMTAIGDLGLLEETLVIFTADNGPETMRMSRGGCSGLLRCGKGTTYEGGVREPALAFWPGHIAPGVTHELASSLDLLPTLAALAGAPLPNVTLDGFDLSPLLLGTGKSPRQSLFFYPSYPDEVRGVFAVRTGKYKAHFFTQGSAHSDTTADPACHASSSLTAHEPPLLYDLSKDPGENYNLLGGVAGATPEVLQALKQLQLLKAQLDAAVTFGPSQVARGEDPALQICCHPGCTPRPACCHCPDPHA
Tyrosine-protein kinase Yes (Homo sapiens), sequence (P07947 whole entry, looked up): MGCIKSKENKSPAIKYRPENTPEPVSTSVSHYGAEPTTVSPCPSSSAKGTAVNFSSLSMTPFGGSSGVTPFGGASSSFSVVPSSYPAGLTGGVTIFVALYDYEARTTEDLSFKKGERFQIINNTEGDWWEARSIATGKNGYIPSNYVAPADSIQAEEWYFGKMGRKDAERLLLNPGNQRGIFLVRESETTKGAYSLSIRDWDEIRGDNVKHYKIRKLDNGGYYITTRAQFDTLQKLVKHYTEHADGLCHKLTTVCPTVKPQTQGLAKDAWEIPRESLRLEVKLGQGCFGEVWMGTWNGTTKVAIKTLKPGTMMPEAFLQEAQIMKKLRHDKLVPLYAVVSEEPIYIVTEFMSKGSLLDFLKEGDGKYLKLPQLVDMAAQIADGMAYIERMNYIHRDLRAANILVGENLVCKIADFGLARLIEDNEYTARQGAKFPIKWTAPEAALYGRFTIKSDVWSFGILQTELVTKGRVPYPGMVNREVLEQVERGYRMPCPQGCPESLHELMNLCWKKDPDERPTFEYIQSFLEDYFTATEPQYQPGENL

CS(=O)(=O)CCNCc1ccc(-c2ccc3ncnc(Nc4ccc(OCc5cccc(F)c5)c(Cl)c4)c3c2)o1
inactive: [1]

COc1ccccc1N1CCN(CC(O)COc2cccc3ccccc23)CC1 (centres undefined)
inactive: [2] | [3] | [4] | [5]

CN1CCN(C2=Nc3cc(Cl)ccc3Nc3ccccc32)CC1
inactive: [2] | [3] | [4] | [5]

COC(=O)Nc1nc2ccc(C(=O)c3cccs3)cc2[nH]1
inactive: [2] | [3] | [4] | [5]

CCc1cccc2c3c([nH]c12)C(CC)(CC(=O)O)OCC3 (centres undefined)
not listed: [1] | [7]
inactive: all other assays above

CCN1CCCC1CNC(=O)c1cc(S(=O)(=O)CC)c(N)cc1OC (centres undefined)
inactive: [2] | [3] | [4] | [5]

NCCCCCC(=O)O
inactive: [2] | [3] | [4] | [5]

CNCCCC12CCC(c3ccccc31)c1ccccc12
inactive: [2] | [3] | [4] | [5]

COc1nc(C)nc(Cl)c1NC1=NCCN1
inactive: [2] | [3] | [4] | [5]

Cc1ccc(C(=O)Nc2ccc(S(=O)(=O)O)c3cc(S(=O)(=O)O)cc(S(=O)(=O)O)c23)cc1NC(=O)c1cccc(NC(=O)Nc2cccc(C(=O)Nc3cc(C(=O)Nc4ccc(S(=O)(=O)O)c5cc(S(=O)(=O)O)cc(S(=O)(=O)O)c45)ccc3C)c2)c1
inactive: [2] | [3] | [4] | [5]

O=C1Cc2cc(CCN3CCN(c4nsc5ccccc45)CC3)c(Cl)cc2N1
not listed: [1] | [7]
inactive: all other assays above

Cc1cc(C(C)(C)C)cc(C)c1CC1=NCCN1
not listed: [1] | [7]
inactive: all other assays above

NC(CO)C(=O)NNCc1ccc(O)c(O)c1O (centres undefined)
not listed: [1] | [7]
inactive: all other assays above

CC1(CN2CCC(n3c(=O)[nH]c4ccccc43)CC2)OCc2ccccc2-n2cccc21 (centres undefined)
inactive: [7] | [1]

CCCNCC(O)COc1ccccc1C(=O)CCc1ccccc1 (centres undefined)
inactive: [2] | [3] | [4] | [5]

CC(C(=O)O)c1cccc(C(=O)c2ccccc2)c1 (centres undefined)
inactive: [2] | [3] | [4] | [5]

CC(CCc1ccc(O)cc1)NCCc1ccc(O)c(O)c1 (centres undefined)
not listed: [1] | [7]
inactive: all other assays above

COc1cc2nc(N(C)CCCNC(=O)C3CCCO3)nc(N)c2cc1OC (centres undefined)
not listed: [1] | [7]
inactive: all other assays above

Cc1cnc(C(=O)NCCc2ccc(S(=O)(=O)NC(=O)NC3CCCCC3)cc2)cn1
not listed: [1] | [7]
inactive: all other assays above

OCCN(CCO)c1nc(N2CCCCC2)c2nc(N(CCO)CCO)nc(N3CCCCC3)c2n1
inactive: [2] | [3]

Fc1ccc([C@@H]2CCNC[C@H]2COc2ccc3c(c2)OCO3)cc1
inactive: [2] | [3] | [4] | [5]
